Test results as given in PubChem BioAssay (Tox21).
Inconclusive results are not listed. The source made the active and inactive calls. Unless noted, calls come from the whole dose curve; as a rule, active = well fitted curve in the direction sought with a large enough effect in the repeat runs; inconclusive = weak or mixed curves; inactive = no such curve, though single readings can be large; an effect the other way counts as inactive or inconclusive.

Assays:
[1] = biological target: Peroxisome proliferator-activated receptor delta (Homo sapiens) (UniProt Q03181); test: qHTS assay to identify small molecule agonists of the peroxisome proliferator-activated receptor delta (PPARd) signaling pathway (AID 743212; calls by dose curve;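 note: HEK293H cells with PPARd UAS beta-lactamase reporter GeneBLAzer system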)
Sequence of Peroxisome proliferator-activated receptor delta (Homo sapiens) (Q03181 whole entry, looked up): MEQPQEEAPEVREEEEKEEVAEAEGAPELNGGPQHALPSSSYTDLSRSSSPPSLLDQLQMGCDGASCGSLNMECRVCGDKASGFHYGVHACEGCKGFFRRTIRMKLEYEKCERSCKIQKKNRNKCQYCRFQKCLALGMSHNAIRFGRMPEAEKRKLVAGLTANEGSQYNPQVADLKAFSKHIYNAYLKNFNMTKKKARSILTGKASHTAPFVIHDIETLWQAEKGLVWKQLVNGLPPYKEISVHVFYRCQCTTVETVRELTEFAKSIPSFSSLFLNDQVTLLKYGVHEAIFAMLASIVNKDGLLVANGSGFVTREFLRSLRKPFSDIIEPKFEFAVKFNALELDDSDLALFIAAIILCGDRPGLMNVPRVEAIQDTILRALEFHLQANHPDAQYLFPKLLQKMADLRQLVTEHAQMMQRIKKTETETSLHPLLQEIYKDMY
How it was run: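 Beta-lactamase reporter readout: a ratiometric FRET signal from the LiveBLAzer substrate after 2 h at room temperature. Compound exposure at 37 °C in PPARδ-bla HEK293H cells driven by an upstream activator sequence.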

[2] = biological target: Peroxisome proliferator-activated receptor delta (Homo sapiens) (UniProt Q03181); test: qHTS assay to identify small molecule antagonists of the peroxisome proliferator-activated receptor delta (PPARd) signaling pathway (AID 743215; active = well fitted inhibition curve with a large enough effect in the signal ratio in the repeat runs, not every such curve was filed as active; the % refers to the signal ratio; note: series mostly up to about 62 µM)
How it was run: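 Agonist L165041 (300 nM final) added with compound to PPARd-bla HEK293H UAS-bla reporter cells; 17 h incubation at 37 C. Read-out: LiveBLAzer FRET substrate, 2 h at room temperature, fluorescence intensity.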

[3] = biological target: Bile acid receptor (Homo sapiens) (UniProt Q96RI1); test: qHTS assay to identify small molecule antagonists of the farnesoid-X-receptor (FXR) signaling pathway (AID 743217; active = well fitted inhibition curve with a large enough effect in the signal ratio in the repeat runs, not every such curve was filed as active; the % refers to the signal ratio)
Sequence of Bile acid receptor (Homo sapiens) (Q96RI1 whole entry, looked up): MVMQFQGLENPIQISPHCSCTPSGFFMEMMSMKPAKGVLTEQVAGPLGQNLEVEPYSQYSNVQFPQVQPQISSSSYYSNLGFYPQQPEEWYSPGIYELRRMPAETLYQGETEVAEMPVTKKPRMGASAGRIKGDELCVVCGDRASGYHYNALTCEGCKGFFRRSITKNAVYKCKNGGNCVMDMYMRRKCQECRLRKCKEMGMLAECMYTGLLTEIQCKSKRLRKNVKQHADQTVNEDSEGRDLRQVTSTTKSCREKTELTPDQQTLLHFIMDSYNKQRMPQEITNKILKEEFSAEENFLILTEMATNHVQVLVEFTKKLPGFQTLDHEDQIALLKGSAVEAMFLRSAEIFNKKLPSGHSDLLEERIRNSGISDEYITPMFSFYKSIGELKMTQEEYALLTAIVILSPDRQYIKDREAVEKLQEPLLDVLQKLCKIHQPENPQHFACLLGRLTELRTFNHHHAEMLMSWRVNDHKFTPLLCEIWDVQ
How it was run: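 Antagonist mode: chenodeoxycholic acid at 50 uM final stimulates a UAS-driven beta-lactamase reporter in HEK 293T FXR-bla cells during 16 h, 37C compound exposure. Read-out is FRET substrate fluorescence after 2 h at room temperature.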

[4] = qHTS assay to identify small molecule agonists of the farnesoid-X-receptor (FXR) signaling pathway - cell viability counter screen (AID 743218); note: nearly all actives have a fitted effect of over 45% in size
How it was run: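 Viability counter screen in the same wells: CellTiter-Glo luminescence, 30 min room-temperature incubation, measured after the beta-lactamase read. Cells were GeneBLAzer FXR-UAS-bla HEK 293T, compound-treated 16 h at 37C.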

[5] = biological target: Bile acid receptor (Homo sapiens) (UniProt Q96RI1); test: qHTS assay to identify small molecule agonists of the farnesoid-X-receptor (FXR) signaling pathway (AID 743220; active = well fitted activation curve with a large enough effect in the signal ratio in the repeat runs, not every such curve was filed as active; the % refers to the signal ratio)
How it was run: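 FXR-UAS-bla HEK 293T cells carrying a UAS-driven beta-lactamase reporter were plated for 5 h at 37C/5% CO2, then exposed to DMSO-dissolved Tox21 10K compounds for 16 h at 37C. A LiveBLAzer B/G FRET substrate was loaded for 2 h at room temperature before fluorescence reading.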

[6] = qHTS assay to identify small molecule antagonists of the farnesoid-X-receptor (FXR) signaling pathway - cell viability counter screen (AID 743221; active = well fitted cell-killing curve with a large enough effect in the repeat runs, not every such curve was filed as active; note: nearly all actives have a fitted effect of over 50% in size)
How it was run: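 In GeneBLAzer FXR-UAS-bla HEK 293T cells stimulated with 50 uM chenodeoxycholic acid (final), compounds acted for 16 h at 37 C. Viability was assessed afterwards by CellTiter-Glo luminescence.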

[7] = biological target: Vitamin D3 receptor (Homo sapiens) (UniProt P11473); test: qHTS assay to identify small molecule agonists of the vitamin D receptor (VDR) signaling pathway (AID 743222; calls by dose curve)
Sequence of Vitamin D3 receptor (Homo sapiens) (P11473 whole entry, looked up): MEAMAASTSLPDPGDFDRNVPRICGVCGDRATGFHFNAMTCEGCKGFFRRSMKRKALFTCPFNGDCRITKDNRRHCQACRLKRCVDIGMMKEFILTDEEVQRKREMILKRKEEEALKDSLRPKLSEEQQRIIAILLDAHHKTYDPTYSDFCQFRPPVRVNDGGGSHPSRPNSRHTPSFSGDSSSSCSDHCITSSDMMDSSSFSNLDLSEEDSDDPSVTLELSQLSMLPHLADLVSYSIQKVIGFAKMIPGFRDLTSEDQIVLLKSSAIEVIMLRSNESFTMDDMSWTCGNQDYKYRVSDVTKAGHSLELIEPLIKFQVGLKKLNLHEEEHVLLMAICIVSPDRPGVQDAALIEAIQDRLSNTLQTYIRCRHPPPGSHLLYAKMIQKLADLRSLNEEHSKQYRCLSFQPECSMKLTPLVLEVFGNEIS
How it was run: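 Agonist mode, beta-lactamase reporter: fluorescence from LiveBLAzer B/G FRET substrate (2 h, room temperature) read after 16 h compound treatment at 37 C of VDR-bla cells, which were pre-incubated 4 h after seeding.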

[8] = biological target: Vitamin D3 receptor (Homo sapiens) (UniProt P11473); test: qHTS assay to identify small molecule antagonists of the vitamin D receptor (VDR) signaling pathway (AID 743223; active = well fitted inhibition curve with a large enough effect in the signal ratio in the repeat runs, not every such curve was filed as active; the % refers to the signal ratio)
How it was run: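 Agonist 1alpha,25-dihydroxyvitamin D3 (3 nM in well) was added with each compound to VDR-bla cells preincubated 4 h. Cells stood 16 h at 37C, then FRET substrate 2 h at room temperature; fluorescence intensity recorded.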

[9] = qHTS assay to identify small molecule antagonists of the vitamin D receptor (VDR) signaling pathway - cell viability counter screen (AID 743225); note: nearly all actives have a fitted effect of over 50% in size
How it was run: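 Luminescent cell viability (CellTiter-Glo) in VDR-bla HEK 293T cells after 16 h compound exposure at 37C in the presence of 3 nM final 1-alpha,25-dihydroxy vitamin D3.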

[10] = qHTS assay to identify small molecule agonists of the NFkB signaling pathway (AID 1159509; active = well fitted curve in the direction sought with a large enough effect in the signal ratio in the repeat runs, not every such curve was filed as active; the % refers to the signal ratio; note: series mostly up to about 61 µM)
How it was run: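 Pathway activation was measured in ME-180 cells stably expressing beta-lactamase under NF-kB response element control. Substrate cleavage was read as the 460/530 nm emission shift after 5 hr compound incubation.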

[11] = qHTS assay to identify small molecule agonists of the NFkB signaling pathway - cell viability counter screen (AID 1159515; calls by dose curve; note: series mostly up to about 61 µM; nearly all actives have a fitted effect of over 55% in size)
How it was run: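 Read by CellTiter-Glo luminescence (30 min, room temperature) in the wells also used for the beta-lactamase FRET read. ME-180 NFkB-bla cells at 2,000 per well were plated overnight, then exposed to compound for 5 hr at 37 C.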

[12] = qHTS assay to identify small molecule agonists of the endoplasmic reticulum stress response signaling pathway - cell viability counter screen (AID 1159517; calls by dose curve; note: series mostly up to about 61 µM; nearly all actives have a fitted effect of over 50% in size)
How it was run: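 ESRE-bla HeLa cells (1,500/well) were plated overnight at 37 C and exposed to compounds for 5 hr. After the 2 hr beta-lactamase substrate read, CellTiter-Glo went into the same wells, and luminescence was read after 30 min at room temperature.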

[13] = qHTS assay to identify small molecule antagonists of the retinoid-related orphan receptor gamma (ROR-gamma) signaling pathway - cell viability counter screen (AID 1159520); note: nearly all actives have a fitted effect of over 50% in size
How it was run: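 Cytotoxicity was read from cellular ATP (CellTiter-Glo luminescence) after 16 hr at 37 C with 1 uM doxycycline induction. The inducer was added 2 hr after compound transfer to Tet-on ROR gamma CHO cells.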

[14] = biological target: Nuclear receptor ROR-gamma (Homo sapiens) (UniProt P51449); test: qHTS assay to identify small molecule antagonists of the retinoid-related orphan receptor gamma (ROR-gamma) signaling pathway (AID 1159521)
How it was run: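 CHO cells expressing RORγ under a TET-on promoter, luciferase under RORE control. Dox 1 uM final, 16 h; compounds added 2 h prior. Luminescence decrease measured.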

[15] = qHTS assay to identify small molecule agonists of the AP-1 signaling pathway - cell viability counter screen (AID 1159525; calls by dose curve; note: nearly all actives have a fitted effect of over 55% in size)
How it was run: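 Intracellular ATP by Cell Titer Glo luminescence (30 min, RT) in the same ME-180 AP-1-bla wells after the 5 h compound exposure at 37 °C. Normalised to tetra n-octyl ammonium bromide and DMSO controls.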

[16] = qHTS assay to identify small molecule agonists of the AP-1 signaling pathway (AID 1159526; calls by dose curve)
[17] = qHTS assay to identify small molecule agonists of the peroxisome proliferator-activated receptor delta (PPARd) signaling pathway - cell viability counter screen (AID 743211); note: nearly all actives have a fitted effect of over 55% in size
How it was run: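 Luminescent ATP viability assay (CellTiter-Glo, 30 min RT) in UAS-bla HEK293H cells carrying the PPAR delta reporter construct, 3000 cells/well, after a 17 h compound treatment at 37 C.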

[18] = qHTS assay to identify small molecule antagonists of the peroxisome proliferator-activated receptor delta (PPARd) signaling pathway - cell viability counter screen (AID 743213); note: nearly all actives have a fitted effect of over 50% in size
How it was run: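 Agonist-stimulated (L165041, 300 nM final) HEK293H PPARd UAS-bla cells are exposed to compounds for 17 h at 37 C, and ATP-based luminescence (CellTiter-Glo) from the same wells reports cytotoxicity.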

[19] = qHTS assay to identify small molecule agonists of the vitamin D receptor (VDR) signaling pathway - cell viability counter screen (AID 743224)
How it was run: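 Counter screen run in the same wells as the VDR-bla reporter assay: CellTiter-Glo luminescence, 30 min at room temperature, after 16 h compound treatment at 37C of cells pre-plated for 4 h.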

[20] = qHTS assay to identify small molecule agonists of the endoplasmic reticulum stress response signaling pathway (AID 1159516; active = well fitted activation curve with a large enough effect in the signal ratio in the repeat runs, not every such curve was filed as active; the % refers to the signal ratio)
How it was run: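 Ratiometric FRET readout (405 nm excitation; 460 and 530 nm emission) of a beta-lactamase gene driven by the ER stress response element, after 2 hr substrate loading. HeLa ESRE-bla cells were seeded overnight and treated with compounds for only 5 hr at 37 C.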

Measured: Potency

O=C1CC(c2ccc(Cl)cc2)CC(=O)N1
not listed: [17] | [18] | [19] | [20]
inactive: all other assays above

OC[C@H](Cc1cccc(O)c1)[C@H](CO)Cc1cccc(O)c1
not listed: [12] | [13]
inactive: all other assays above

N#Cc1ccc(C(=O)O)cc1
not listed: [1] | [2] | [3] | [15] | [20]
inactive: all other assays above

CCCCCCCCCCl
not listed: [1] | [2] | [9] | [19] | [20]
inactive: all other assays above

CCC(CC)CO
not listed: [3] | [4] | [5] | [12] | [17]
inactive: all other assays above

Cc1cccc2nccnc12
not listed: [13] | [20]
inactive: all other assays above

COc1cc(N)ccc1C
not listed: [4] | [19] | [20]
inactive: all other assays above

CC/C=C\CC1=C(C)CCC1=O
not listed: [1] | [2] | [3] | [5] | [9] | [12]
inactive: all other assays above

O=S(=O)(O)c1ccc2cc(O)c(S(=O)(=O)O)cc2c1
not listed: [3] | [5] | [12] | [15]
inactive: all other assays above

COc1ccc(Br)c(C)c1
not listed: [7] | [8] | [12] | [17] | [20]
inactive: all other assays above

COc1cc(C(=S)N2CCOCC2)cc(OC)c1OC
not listed: [20]
inactive: all other assays above

CCCC/C=C/C=C\C=O
not listed: [12] | [15] | [19]
inactive: all other assays above

CC(COC(C)(C)C)OCCCO (stereo not given)
not listed: [1] | [2] | [4] | [12] | [13]
inactive: all other assays above

CC(C)C[C@H](NC(=O)CNC(=O)[C@H](Cc1ccc(O)cc1)NC(=O)[C@H](CO)NC(=O)[C@H](Cc1c[nH]c2ccccc12)NC(=O)[C@H](Cc1cnc[nH]1)NC(=O)[C@@H]1CCC(=O)N1)C(=O)N[C@@H](CCCN=C(N)N)C(=O)N1CCC[C@H]1C(=O)NCC(N)=O (stereo in doubt)
not listed: [2] | [4] | [5] | [15] | [20]
inactive: all other assays above

CCCCCCOc1ccccc1C(N)=O
not listed: [3] | [5] | [12] | [18] | [19] | [20]
inactive: all other assays above

CCC(C)(CCC(C)C)C(=O)O (stereo not given)
not listed: [3] | [5] | [9] | [20]
inactive: all other assays above
